# Measurements from PubChem BioAssay (NCI).
# “And” between values parts separate entries of the source, which are not always exact repeats. Equal entries are not always repeated. The panel holds about 83,000 compounds, 20% with a hit somewhere; the sample as a whole holds those more often.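 48-hour exposure, single concentration, 96-well plates; percent growth endpoint where 0 means no net growth. Active: below 10.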 The source made the active and inactive calls.
# System: MDA-MB-468 breast
# Assay: NCI-60 one-dose screen, 48 h (100 = growth as untreated, 0 = no growth, -100 = all killed)
# Conditions: 10 µM unless noted
row,SMILES,growth
1,NS(=O)(=O)c1ccccc1NC(=O)Nc1nc2ccccc2s1,104% (inactive)
2,COc1nc(/C=C\Nc2ccc3c(c2)OCCOCCOCCOCCO3)nc(OC)n1,108% (inactive)
3,BrCCCOc1ccc(Oc2ccc(OCCCBr)cc2)cc1,97.5% (inactive)
4,Cn1ccnc1C(=O)/C=C/c1ccc(C(=O)Nc2ccc(Cl)cc2)cc1,12.1% (inactive)
5,CCCCCCCCCCCCCCCCC(=O)O,102% (inactive)
6,COc1ccc(/C=C\c2cc(OC)c(OC)c(OC)c2)cc1OC(=O)c1cccc(Cn2cc(CCOC(=O)c3cccc(Cn4nnc5c4C(=O)c4ccccc4C5=O)c3)nn2)c1,5.62% (active)
7,CCCCc1ccc(NS(=O)(=O)c2cc3c4c(c2)CCN4C(=O)CC3)cc1,-25.9% (active)
8,N#Cc1c(-c2ccc(Cl)cc2)nc(N/N=C/c2cccc(Br)c2)nc1N1CCOCC1,76.7% (inactive)
9,O=C(/C=C/c1cccc(O)c1)c1ccccc1O,85% (inactive)
10,COc1ccc(C2=Nn3c(NN)nnc3SC2)cc1,106% (inactive)
11,CCCCCCCC(=O)SCC/C=C/[C@@H]1CC(=O)NCc2cc(ccn2)C2=N[C@@](C)(CS2)C(=O)N[C@@H](C(C)C)C(=O)O1,12.2% (inactive)
12,OCC1OC2C(NC(=S)N2c2ccccc2)C(O)C1O (stereo not given),94.6% (inactive)
13,CC[N+](CC)=c1cc2oc3cc(N(C)C)ccc3nc-2cc1C,-14% (active)
14,O=C(NCCN1CCCC1)c1ccc(-c2nc3ccc4[nH]ncc4c3c3c2CCCC3)cc1,-43.9% (active)
15,COc1cnc2c(c1)C(=O)c1c-2n(CCCN2CCOCC2)c(=O)c2cc(Cl)ccc12,-1.98% (active)
16,CCOC(=O)c1cn2c3c(cc(F)cc3c1=O)C(CC)c1ccccc1C2 (stereo not given),99.4% (inactive)
17,C(=C\c1c[nH]c2ccccc12)/c1ccc2ccccc2n1,68.5% (inactive)
18,O=C(Nc1cccc2c1CCCC2)c1cc2ccccc2cc1O,33.8% (inactive)
19,Cc1cc(N2CCN(C)CC2)nc(N(CCNc2ccnc3cc(Cl)ccc23)Cc2ccco2)n1,37.5% (inactive)
20,O=C(Cn1ccc2ccccc21)Nc1ccc(-c2nc3ccccc3s2)cc1,-50.2% (active)

row,SMILES,growth
1,CCN1C(=O)N(CC)C2Nn3c(s/c(=C4\C(=O)N(CC(C)C)c5ccccc54)c3=O)=NC21 (stereo not given),15.8% (inactive)
2,N#Cc1c(-c2cccs2)cc(-c2cnccn2)nc1SCC(=O)N/N=C/c1ccc(Cl)cc1,108% (inactive)
3,COc1cc(C(=O)N/N=C/c2cccc([N+](=O)[O-])c2)cc(OC)c1OC,6.95% (active)
4,O=C(COc1ccc(-c2nc3cc(Cl)c(Cl)cc3[nH]2)cc1)N=Nc1c(O)[nH]c2ccccc12,-49.5% (active)
5,CN1CCN(Cc2ccc(NC(=O)c3cncc(C#Cc4cnc5ccc(OCC6(C)COC6)nn45)c3)cc2C(F)(F)F)CC1,-73.8% (active)
6,CC(=O)C(/C=N/C(N)=O)=C(/C)O,109% (inactive)
7,S=C(c1ccccc1)N1CCN(c2cccc(Cl)c2)CC1,105% (inactive)
8,Cc1cc(O)cc(-c2nn(C)cc2-c2cc(N3CCOCC3)nc(-c3cccnc3)n2)c1,-3.22% (active)
9,COC(=O)c1ccc2cc(OC)c(OC)cc2c1,98.6% (inactive)
10,Cc1ccc(N)c(S(=O)(=O)O)c1,82.6% (inactive)
11,Nc1ccc(O)c(C(=O)O)c1,73.1% (inactive) and 9.23% (active) and 98.8% (inactive)
12,CC(C)(C)OC(=O)N1C/C(=C\c2ccoc2)C(=O)/C(=C/c2ccoc2)C1,97.3% (inactive)
13,Nc1nc(=S)c2[nH]cnc2[nH]1,-13.1% (active)
14,N=C(N)c1ccc(-c2cc(Cl)cc(Cl)c2)cn1,78.7% (inactive)
15,COc1ccc(CN2c3ccccc3Sc3ccccc32)cc1F,-0.673% (active)
16,C/C=C/C=N/NC(=S)Nc1ccccc1,107% (inactive)
17,O=C(N/N=C\c1c(O)ccc2ccccc12)C1CC1,11.8% (inactive)
18,CC[C@@](C)(NC(=O)C(C)(C)NC(=O)[C@@H](NC(=O)[C@@H]1CCCN1C(=O)C(C)(C)NC(=O)[C@H](CC(C)C)NC(=O)CNC(=O)C(C)(C)NC(=O)[C@@H](NC(=O)C(C)(C)NC(=O)[C@H](CCC(N)=O)NC(=O)[C@H](C)NC(=O)C(C)(C)NC(=O)[C@H](C)NC(=O)C(C)(C)NC(=O)[C@@H]1CCCN1C(=O)C(C)(C)NC(C)=O)C(C)C)C(C)C)C(=O)N[C@@H](CCC(N)=O)C(=O)N[C@@H](CCC(N)=O)C(=O)N[C@H](CO)Cc1ccccc1,-3.95% [4.25 µM] (active)
19,Cc1nc2ccccc2c(C(=O)O)c1O,99.9% (inactive)
20,CC1(C)OC(=O)CC1=O,100% (inactive)
